PubChem BioAssay AID1508600 (Functional Genomics Laboratory (NCATS/FGL), 2020)
Hit rate of the full screen: of about 53,000 sequences, about 3,700 (7%) were called active.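 Rule for the calls: active = gene knockdowns whose robust z-score for IL-1 alpha signal is at least 2 or at most -2, so actives lie on both sides; inactive = the rest.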 The full list was thinned out, with actives kept by preference.

Assay: Components of the Cytosolic LPS Sensing Pathway: Gene Identification via Genome-wide siRNA Screen;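 note: robust z of the log signal after scaling to non-targeting control siRNA wells of the plate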
Conditions: RAW264.7 macrophages, IL-1a HTRF, actives lie on both sides, screened at 100 nM (by protocol), cells primed 5 h with Pam3CSK4 first
Outline: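 Three distinct siRNAs per gene were tested singly at 100 nM in RAW264.7 macrophages. Following Pam3CSK4 priming and 24 hour LipidA transfection, IL-1a secretion was read by HTRF.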

z-score, active:
GGCUAAAACACUUAUCAAUTT against Poteg -2.32
GCUCAGAUAAUGGCCUACATT against Smarca4 2.28
CCCAGAGCAUUCCUAUUACTT against Klrg2 -2.84
CGAUCUUCCAAACCCUCUUTT against Dhh 2.54
GCUGAACGAUGACUAUCCCTT against Cryba4 2.2
AUGCUUUUUGGAGCCAUAUTT against Olfr307 3.07
CUCAAAAUCUGGUGAUAAATT against Adam34 2.66
GGAAUGUAUCCAGGACUUCTT against Brd4 -2.46
CGUGCCUGCUCAAUUAAUUTT against 1700067P10Rik 2.46
CCCAGAAGCCUUAUCGUCUTT against Mzt1 2.37
GCCUUGGAUAAACCAGACGTT against Mfsd4a -2.38
GGCUACAAGUUGGUAAUCUTT against Pnkp 3.36
CGAAUACUUGAUGUCCAUGTT against Harbi1 -2.16
CCCACUUUGAGGAAAGCUATT against Itprip -2.46
GCUUCUGUUAUGAGGCUCATT against Hif1a -2.52
GGUGUCCAUGCUAGCUGUATT against Best2 2.97
CCGUUUACGGCCACUAACUTT against Phkg2 3.68
GAGUUGGCUCGAAACUGCCTT against Fbxl15 3.54
CGGUAUAGUAGAUACUUAATT against Picalm 2.01
GGGUUGUUGAGACUUCCACTT against Hmbs 2.79
GGAUCAAGGAGGAUUUCAATT against Tprg 2.38
GGCCCAGGUGGAUAGUUAUTT against Cep120 2.03
GGUCAAAGUUAUGCAAUGUTT against Rp9 -2.02
GGUACAUGAUUACCAGCCUTT against Sdk2 -2.26
GGAAAUCCUGGGACAGAACTT against Htatip2 -2.42

z-score, inactive:
GGAACUCAAAUUGAAAAGGTT against Manea -0.135
GGAAGGUAUCCACUGUGCATT against Nme6 -1.46
GGCAACAUCACUGAGUAUCTT against Glg1 0.57
GGCCACCUAUGAUGGAAAUTT against Kdelr2 -0.379
GGAAAUGCGCCAUGAGUUGTT against Soga3 -0.124
GGUACAGUGUCAUCAUGAATT against Olfr460 -0.456
CGGCAUCCAGUCUCAGAUGTT against Coch 1.88
GGGAGUUCAACUUGAUGUATT against Irf6 -1.45
GCCUCUUAUUUGGUUACGATT against Best3 0.605
GGACCUUUUAUCUGAAAUGTT against Papln 1.54
GGUCAAUUUGGUUUGUGAATT against Cenpa -0.374
GCCCUAUAUAUCAUUCUAGTT against Rhoa 1.12
GGACUUUGUGGACAAAAUUTT against Ift20 -1.64
CCUCGGUCAGAUUCCUGAUTT against Phpt1 0.101
GCUGUGGAACUUAUGUUUUTT against Faxc -0.518
CCGAGCUAGAUCAGCUAUUTT against Mertk -1.45
GGAGUCAGUACUGUAAAAUTT against Rin2 -1.91
GCGCAAAAGGACCUAUGAGTT against Rela -0.342
GGUCAAUGGCCACAAGUUCTT against Prkce 0.421
GGUGAUUGGUGUAAAAUCUTT against Gdi2 -1.15
GCACAUGUAUCCAUGCUUCTT against Kcnj11 -0.815
GGGAUGCUUUGUUGCUGUUTT against Olfr836 0.296
GGAUACGAUUGAACGGCUGTT against Rac3 -0.566
CCGUUUCAUUUCAGGGAGGTT against Phf1 0.307
CCCGACCACGUGUUUAUUGTT against Tnfsf12 -1.68
GCACAAAUAAAGAUAAGAGTT against Uox -0.178
GGAGCUAGCUAGAACAAGUTT against Slmap 1.58
GGCUCAGCUCAUGAACGACTT against Acvr2b -0.00307
GGAGAACCCUUAUGUGACATT against Pik3ca -1.91
GGAACUCUGUAGACAGAAUTT against Lpin1 0.705
GGUAAAUGUGAAUGUAAGGTT against Ntn4 0.73
GGAAAAUCGGUUAUCAUAATT against Pde7a -0.684
GCACUUUAAUCUGGCUACCTT against Dnmt3b -0.78
GGACUUCCAGAUCCAACCUTT against Robo4 -0.867
GGAAAACACGUUCACUAUATT against Elp2 0.021
GGCCAAUAAAGACUGGUUUTT against Rps15 1.69
ACUUCACGAUGGAAAAAUUTT against Gm9732 -1.63
GGAAAUUGCACCUUUAAAGTT against Rnf130 0.335
GGCUGUCAAGAAGCACAUCTT against Inhba 1.08
GCUGUUCAAUUUGAUUACUTT against Dapp1 1.77
GGGAAAAUGCGAUUCAUGATT against P2ry14 -0.774
GGUUAUCCUCAUUGAUCCGTT against Rpl15 0.0822
CGAGAGAAGCCCAUCAUCATT against Nrg4 1
GGACUCAUAUCCUUACAUATT against AI854703 -0.0584
GGAGAUCCGUUCAAGGGUUTT against Olfr557 0.73
GCACCUUAAUUCUUCGCCATT against Amigo2 -0.638
GAGUGUGCAUUUUGUUAGUTT against Olfr136 0.763
CCCUAAUAAAUUCCAAAUCTT against H2-Ke6 1.81
GCCAUCGAUACCACAACACTT against Slfn8 -1.61
GGGAUGAGUUCUUGUAAAUTT against Unc50 -1.32
GGUGAAAAGGUUGAUGUCATT against Spertl -0.368
GGAAGGACUAUUUUCUUUCTT against Trak1 1.5
GCUUAGAGCUUCAUAUAGCTT against Tlr12 -0.367
GGAUCAAUGCACCUUCCAATT against Gpr85 1.61
GGCACACAAACAAUUGGUATT against Rrp36 -0.318
GGCUGAUGAUACUUAAACATT against Vmn1r83 -1.26
GGGUGUACAGGAUUUCCACTT against Nfyc 0.0255
GGAAAUAUGGCAAGAAUUUTT against Rgs7 0.781
GGAGAGUCCAUACCAGAACTT against C1qa 0.0536
GGAGCCCAAAAAGAAGAAATT against Mrpl48 0.43
GGGCUGACUAUUAUUUCAGTT against Cysltr2 -0.107
GCGGAUGCAAAUCGAUGAATT against Cep135 -0.507
GGAAAAACAGUGCAGAUGGTT against Smchd1 0.228
GCAACAAAAGGCCUAAUCATT against 4930550C14Rik -1.74
CCAGUCCAUUGAAUAGUUCTT against Papola 0.329
GCUUGUUAAAAUUGGAAAGTT against Kif11 -1.47
GGAGCUGCUUGCUCAAAGATT against Tmem65 0.61
GGAUCGAACUGCCAUUGCUTT against A930104D05Rik -0.201
GGUCUUUGUACAUCAAUGUTT against Zfp677 -0.241
GGCGAAUUGUAUUUGAAAGTT against Lactb 0.686
CCCUGACCUUGUGGUAGAATT against Aspdh -0.165
GGUCGUGUUCGAGCAAACCTT against Tpi1 -0.725
GGUCAUAGCUGGAUUCCUUTT against Olfr1453 -1.47
CCUGAGGUGUUUUACAUAUTT against Med20 0.085
GGAACUUGAGGUUUUCUGGTT against Spag17 -1.89
GGUGGUUUAAGAAAUCAAATT against Dolpp1 0.34
GCAUCCUGAGCAGUGAUAUTT against Taar7b -1.75
GCCAACAAUAUAAUUCAAGTT against Abca5 1.64
GGAUCCUGAAACAGUUCAATT against Atm -0.218
GGCAAUAAUCUUAGAGGUUTT against 9530068E07Rik 0.499
CGGUCAUGUCUACAUGUGCTT against Cfp -0.0864
GGAGUUUGACUCAAUAUCATT against Napb 1.24
GCAUCUCACUCGUAAAGGUTT against Tmprss11f -0.555
